# In PubChem BioAssay (NCI):
# The panel holds about 79,000 compounds, 15% with a hit somewhere; the sample as a whole holds those more often. Values without a mark were called inactive. The source made the active and inactive calls. No stated cut-off is given here; in the data, active means growth inhibition above about 70%; inactive means the rest.
# Key:
# [1] = NCI Yeast Anticancer Drug Screen. Data for the rad50 strain (AID 155);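 further: 0% = growth of vehicle-only cultures of the same strain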; conditions: S. cerevisiae rad50 strain growth inhibition, hits give high values; at 50.0 µM unless noted
# Procedure, shortened: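 Readout: growth inhibition relative to vehicle-treated cultures. Compound exposure was carried out in a genetically defined yeast strain deficient in DNA damage repair.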
# [2] = NCI Yeast Anticancer Drug Screen. Data for the mec2-1 strain (AID 157); conditions: S. cerevisiae mec2-1 strain, hits give high values; at 50.0 µM unless noted
# Procedure, shortened: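 Using mec2-1 yeast: add compound, measure growth, express inhibition versus vehicle-treated cultures.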
# [3] = NCI Yeast Anticancer Drug Screen. Data for the sgs1 mgt1 strain (AID 161);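 further: 0% = growth of cultures given vehicle only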; conditions: S. cerevisiae sgs1 mgt1 strain, hits give high values; at 50.0 µM unless noted
# Procedure, shortened: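 Compounds are added to genetically altered yeast, and growth is compared with cultures given vehicle alone to give percent inhibition.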
# [4] = NCI Yeast Anticancer Drug Screen. Data for the cln2 rad14 strain (AID 165);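 further: 0% = growth equal to vehicle treated cultures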; conditions: S. cerevisiae cln2 rad14 strain, hits give high values; at 50.0 µM unless noted
# Procedure, shortened: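 Yeast strain cln2 rad14, bearing defects in cell cycle control and DNA repair, serves as the test system; values reflect growth inhibition compared with vehicle.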
# [5] = NCI Yeast Anticancer Drug Screen. Data for the bub3 strain (AID 167); conditions: S. cerevisiae bub3 mutant strain, hits give high values; at 50.0 µM unless noted
# Procedure, shortened: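 Readout: yeast growth inhibition, expressed relative to vehicle-only wells. The test organism is a mutant strain from a panel with lesions in DNA repair or checkpoint genes.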
# [6] = NCI Yeast Anticancer Drug Screen. Data for the mlh1 rad18 strain (AID 175); conditions: S. cerevisiae mlh1 rad18 strain growth inhibition, hits give high values; at 50.0 µM unless noted
# Procedure, shortened: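 Steps: expose repair-defective yeast to compound; measure growth; express inhibition against vehicle-treated controls.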
Structure (SMILES),growth inhibition [1],growth inhibition [2],growth inhibition [3],growth inhibition [4],growth inhibition [5],growth inhibition [6]
O=C(Cc1nc2ccccc2o1)C(=O)Nc1cccc(Cl)c1,-4.25%,0.9%,-1.95%,-42.2%,3.65%,19.1%
OC1CSc2nc3ccccc3n2C1 (stereo not given),17.6%,9.25%,12.3%,9.7%,20.8%,38.9%
c1ccc2[nH]c(CSc3nc4ccccc4s3)nc2c1,10.1%,17.2%,37.5%,33.6%,-0.75%,28.6%
Nc1ncnc2c1ncn2CC(O)CN(CCO)CCO (stereo not given),13.1%,7.95%,-3.7%,8.2%,-10.8%,18.6%
CCOC(=O)C(N)CSC(=O)NC (stereo not given),24.9%,-3.4%,16%,3.2%,20.9%,-49.5%
N#CC(C(=S)Nc1ccccc1)=C1Nc2ccccc2N1,7.2%,-36.2%,-18.1%,-2.65%,-20.1%,-22.8%
CCOc1cc(C=O)c2c(ccc3ccc(OC)c(OC)c32)c1OC,86.5% (active),90.8% (active),84.7% (active),83.5% (active),82.4% (active),-11.8%
CSc1nc(N)c(I)c(Cl)n1,7.8%,3.65%,6.9%,2.4%,-14.6%,-2.6%
C(#Cc1ccccc1)CC#Cc1ccccc1,5.4%,10.2%,-11.7%,-0.3%,-11.2%,3.05%
CCOC(=O)c1cccc(N)c1C(=O)OCCN(CC)CC,1.65%,0.15%,-3.75%,-25.2%,19.4%,3.55%
COc1ccc(NC(Nc2ccc(OC)cc2)C(Cl)(Cl)Cl)cc1,15.1%,9.5%,13%,-11.2%,-4.55%,-8.6%
CN(C)CC(O)(C(=O)c1ccccc1)c1ccccc1 (stereo not given),-4.35%,-9.8%,-13.5%,-25.2%,-19.6%,-6.05%
CC1C(c2ccccc2)OCCN1CN1C(=O)c2ccccc2C1=O (stereo not given),10.8%,17.4%,12.4%,21.8%,17.1%,-3.6%
CC(C)N(CC(C)(C)O)C(=O)c1ccccc1,-5.35%,11.7%,17.1%,6.1%,-14.7%,-8.4%
OC1COC(CCl)OC1C1OC(CCl)OCC1O (stereo not given),10.2%,23.6%,17.9%,6.3%,19.4%,25.9%
COc1cc(C(=O)NNC(=O)c2ccc(Cl)c(Cl)c2)cc(OC)c1OC,24.4%,33.9%,20.5%,18.4%,33.3%,34.9%
OCC(O)COc1ccc(F)cc1 (stereo not given),19.7%,-16.2%,-0.15%,4.55%,-6.25%,-12.1%
Cc1ccnc(NS(=O)(=O)c2ccc(N=[N+]=[N-])cc2)n1,-3.2%,-6%,1.9%,-7.4%,-17.6%,-14%
N/N=C1\C(=O)N(c2ccc(Cl)c(Cl)c2)C(=O)C1C(=O)Nc1ccc(Cl)c(Cl)c1 (stereo not given),-7.35%,-19.4%,-20.6%,-16.4%,-29.6%,-31.1%
O=c1[nH][nH]c(=O)c2c([N+](=O)[O-])cccc12,-17.6%,-8.6%,-3.8%,-37.5%,0.35%,-0.35%

Structure (SMILES),growth inhibition [1],growth inhibition [2],growth inhibition [3],growth inhibition [4],growth inhibition [5],growth inhibition [6]
O=C1c2ccccc2C(=Cc2cccc([N+](=O)[O-])c2)c2ccccc21,15.6%,18.4%,-6.35%,9.75%,4.2%,0.6%
COc1ccc2c(c1)CCC1=C2CCC2(C)C1=CCS2(=O)=O (stereo not given),3.85%,-5.6%,-7.9%,22.6%,8.45%,-1.9%
O=C(O)c1c(O)cc(=O)oc1-c1ccc(Cl)cc1,10.8%,0.9%,3.75%,4%,10.4%,4.75%
Cn1c2ccccc2c2c3c(ccc21)C(=O)N(c1ccccc1)C3=O,11.7%,-4.7%,12.9%,-3.5%,12.4%,2.95%
O=S1(=O)CS/C(=N\C(=S)N(c2ccccc2)c2ccccc2)N1c1ccccc1,32.5%,-11.3%,-3.4%,18.2%,4.75%,2.2%
C=CC[N+]1(CCOC(=O)C(c2ccccc2)C2C=CCC2)CCCC1 (stereo not given),-17.1%,1.35%,-6.9%,-13.8%,-13.9%,-22.4%
C[n+]1ccc(/C=N/O)cc1,-5.05%,-22.4%,-0.45%,2.95%,8.45%,-11.2%
Cc1cnc2ccccc2n1 (tested in a mixture with another compound),-1.5%,4.35%,-5.25%,8%,-2.1%,24.8%
CCc1ccc(-c2cc(-c3ccc(CC)cc3)cc(-c3ccc(CC)cc3)c2)cc1,20.1%,-10.1%,-18.9%,0.3%,-4.7%,7.95%
N#CCc1nc(-c2cc3ccc(O)cc3oc2=O)cs1,19.1%,8.45%,-25.9%,2.8%,-12.4%,-40.8%
C/C(=N\NC(=O)Nc1ccc(N=Nc2ccccc2)cc1)c1ccncc1,17.4%,10.5%,19.1%,1.5%,14.3%,10.7%
OCCC1CCCCN1 (stereo not given),9.25%,-8.4%,-20.4%,-18.4%,-0.75%,54.5%
NC(C=O)C(O)C(O)C(O)CO (stereo not given),-1.75%,-18.2%,4.95%,-10.2%,-19.5%,-6.9%
CC(=O)Nc1c(N)c2ccccc2c2ccccc12,-4.2%,-13.9%,-22.7%,1.75%,-4.5%,-12.2%
CC12OC3(C)C4CC1C1(C)OC4(C)C3C(O)C21 (stereo not given),-0.8%,4.8%,-3.7%,-16.6%,-6.5%,10.3%
O=c1[nH]c(=O)c2cc(Cl)ccc2[nH]1,3.2%,6.75%,-2.75%,-37%,4.75%,0.65%
COC1=CC(=O)c2cc3ccc(OC)c(N)c3nc2C1=O,12.8%,-7.2%,5.45%,-4.2%,13.3%,-10.9%
CC(=O)OCC1C2C=CC(C2)C1COC(C)=O (stereo not given),2.2%,-4.8%,-5.1%,-47.1%,-2.9%,2.1%
C1COC2SC3=C(SC(=C4SC5=C(SCCS5)S4)S3)SC2O1 (stereo not given),3.05%,-2.05%,19.2%,-5.6%,8.85%,6.9%
CC(=O)Nc1ccc(NCC(=O)Nn2cnc3ccc(S(=O)(=O)Nc4ccc(NC(C)=O)cc4)cc3c2=O)cc1,5.55%,-18.1%,16.6%,20.9%,-0.6%,6.95%
